Assay outcomes (PubChem BioAssay)
Mtb FBA inh: inhibitors of M. tuberculosis fructose-bisphosphate aldolase; actives 2.3% (n = 360,000); inhibition, % at 1 µM; purified M. tuberculosis FBA, fluorescence read-out; P9WQA3;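 note: 0% = vehicle and 100% = reference inhibitor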
Target sequence (P9WQA3 whole entry, looked up): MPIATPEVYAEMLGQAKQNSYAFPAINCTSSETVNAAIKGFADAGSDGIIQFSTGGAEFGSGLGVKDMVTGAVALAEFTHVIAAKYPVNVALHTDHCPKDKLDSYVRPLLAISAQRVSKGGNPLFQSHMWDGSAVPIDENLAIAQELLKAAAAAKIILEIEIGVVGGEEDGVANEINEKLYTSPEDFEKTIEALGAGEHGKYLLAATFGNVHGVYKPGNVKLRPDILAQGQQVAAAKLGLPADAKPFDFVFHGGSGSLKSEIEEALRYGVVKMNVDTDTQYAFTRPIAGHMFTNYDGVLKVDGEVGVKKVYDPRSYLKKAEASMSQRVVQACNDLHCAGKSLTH
FadD28 binding: blocks FadD28 binding to the bisubstrate probe; actives 0.22% (n = 360,000); AID 588549; fluorescence polarization; inhibition, % at 12.5 µM; in the data active = inhibition above about 8.5%, passing the limit was not always enough
BioA inh: inhibitors of Mycobacterium tuberculosis BioA enzyme | AID 602481 | purified M. tuberculosis BioA enzyme, plate reader | inhibition, % at 9.99 µM | actives 0.096% (n = 360,000); in the data active = inhibition above about 40%
GDH-TPI counter-1: inhibits GDH-TPI coupling enzymes, artifact for Mtb FBA screen; GDH-TPI coupled enzyme counterscreen, NADH absorbance; inhibition, % at 4.8 µM; actives 1.2% (n = 360,000); AID 588335; in the data active = inhibition above about 30%;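 note: 0% = DMSO wells and 100% = wells lacking the enzyme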
SARS 3CLpro inh: SARS-CoV 3CLpro protease inhibition | P0C6X7 | actives 0.14% (n = 290,000) | inhibition, % at 6 µM | recombinant SARS-CoV 3CLpro, quenched FRET peptide cleavage; in the data active = inhibition above about 12%
Mtb FBA confirm: Mtb FBA inhibition, confirmed; purified M. tuberculosis FBA, fluorescence read-out; shares compounds with Mtb FBA inh; inhibition, % at 1 µM; actives 78% (n = 5,600);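 note: 0% = vehicle wells and 100% = reference inhibitor wells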
GDH-TPI counter-2: GDH-TPI inhibition counter-screen for FBA inhibitors; shares compounds with Mtb FBA inh; inhibition, % at 1 µM; GDH-TPI coupled enzyme counterscreen, fluorescence; actives 81% (n = 5,600); in the data active = inhibition above about 10%
Starred values were filed as active, the others as inactive; ? = inconclusive; / = no result given; + = active, no number. Most compounds without a hit are left out; they make up all but 3.1% or so of the library. Cut-off read from the data, not from the text of the source, unless noted: active = inhibition above about 27%; inactive = the rest.

SMILES	Mtb FBA inh	FadD28 binding	BioA inh	GDH-TPI counter-1	SARS 3CLpro inh	Mtb FBA confirm	GDH-TPI counter-2
CC=Cc1ccc2n(c1=O)C[C@@H]1[C@@H](CO)[C@H](C(=O)NCc3ccccc3)N(S(C)(=O)=O)[C@H]21 (mixture of isomers)	/	/	-1	/	/	/	/
COc1c(/C=C2\SC(=Nc3ccccc3Cl)NC2=O)cccc1[N+](=O)[O-]	-2	-3	4	14	0	/	/
Cc1ccc(NS(=O)(=O)c2ccc3c(c2)n(C)c(=O)n3C)c(C)c1	-3	-3	7	-3	3	/	/
Cc1ccc(O)c(-c2cc3ccccc3[nH]2)c1	52*	-1	3	16	6	71*	45*
O=C(O)c1cc(Cl)ccc1-c1ccc(/C=C/c2cc(C(F)(F)F)[nH]c(=O)n2)o1	7	?	/	16	-10	/	/
COc1ccc(-c2nc3ccc(N4CCN(C)CC4)cc3c(=O)[nH]2)cc1	32*	-2	/	18	-8	3	3
CC(C)n1cc(C(=O)N(CC(=O)NC2CCCC2)Cc2ccccc2)cn1	-1	-2	2	8	-12	/	/
CCOC(=O)Cc1cc(=O)n2[nH]c(C)c(-c3ccccc3)c2n1	39*	-1	1	12	-2	96*	77*
Fc1ccc(NC(=S)Nc2cccc3ccccc23)cc1F	49*	-3	-2	11	5	24	17*
Cc1ccc(CNC(=O)c2ccccc2NS(=O)(=O)c2ccc(Cl)nc2)cc1	2	-2	0	3	4	/	/
COCC#Cc1ccc2c(c1)O[C@@H](CN(C)CC1CCOCC1)[C@H](C)CN([C@H](C)CO)S2(=O)=O	/	/	0	/	/	/	/
NC(Cc1ccc(F)cc1)c1csc(Nc2ccc(C(=O)NCCCO)cn2)n1 (configuration not stated)	-1	-5	0	10	/	/	/
Cc1cc(C)n2cc(CSc3nncn3C)nc2n1	49*	1	/	6	1	2	-4
C[C@@H]1CN([C@H](C)CO)C(=O)c2cc(C#CC3CCCCC3)cnc2O[C@@H]1CN(C)C	/	/	1	/	/	/	/
CC1=C([N+](=O)[O-])C(c2ccc(O)c(O)c2)NC(=O)N1 (configuration not stated)	5	-1	-2	12	-3	/	/
CC1(C)Cc2nc(N3CCOCC3)c(C#N)cc2CO1	49*	-4	/	-3	-10	37*	35*
CCC(C)NC(=O)Cc1cn(C)c2ccccc12 (configuration not stated)	102*	-4	-1	-7	3	9	-3
Oc1ccccc1C=NNc1nc2ccccc2s1	3	0	0	24	/	/	/
COC(=O)C1=CN(Cc2ccc(C)cc2)C=C(C(=O)OC)C1c1cc(OC)c(OC)c(OC)c1	33*	-2	16	12	1	91*	73*
CNC[C@H]1OCCCC[C@@H](C)Oc2ccc(NC(=O)c3ccncc3)cc2C(=O)N([C@@H](C)CO)C[C@H]1C	/	/	-2	/	/	/	/
C[C@H]1CN([C@@H](C)CO)C(=O)c2cccc(NS(=O)(=O)c3ccc(Cl)cc3)c2O[C@H]1CN(C)S(=O)(=O)c1cccs1	/	/	3	/	/	/	/
C[C@H]1CN([C@@H](C)CO)C(=O)c2cccc(NC(=O)c3cnccn3)c2O[C@H]1CN(C)CC1CC1	/	/	2	/	/	/	/
O=C(Cc1ccccc1)N/N=C/c1ccc(-c2ccc([N+](=O)[O-])cc2)o1	-2	-1	-2	13	4	/	/
C[C@H]1CCCCO[C@H](CN(C)Cc2ccc3c(c2)OCO3)[C@@H](C)CN([C@@H](C)CO)C(=O)c2cc(NS(=O)(=O)c3ccc(Cl)cc3)ccc2O1	/	/	4	/	/	/	/
Cc1cc(N2CCN(C)CC2)nc2ccc(NC(=O)CCC(=O)NCc3ccco3)cc12	32*	-1	1	5	2	68*	69*
SMILES	Mtb FBA inh	FadD28 binding	BioA inh	GDH-TPI counter-1	SARS 3CLpro inh	Mtb FBA confirm	GDH-TPI counter-2
c1ccc(-n2nnnc2SCc2cn3cccnc3n2)cc1	43*	0	4	6	-8	76*	57*
COc1ccccc1Cn1c(/C=C/c2ccccc2)nc2ccccc21	65*	-9	/	14	1	98*	77*
COc1cc2c(cc1OC)CN(CC(=O)Nc1ccccc1C#N)CC2	65*	-5	0	1	4	156*	176*
Cc1cccc(NC(=O)c2cc3c(=O)n4ccccc4nc3n(CC(C)C)c2=N)c1	0	0	-1	-5	-6	/	/
CCOc1ccc(-c2cc(C(=O)NCCCN3CCOCC3)c3ccccc3n2)cc1	35*	1	0	25	-4	116*	88*
CCC(=O)N(C)C[C@H]1Oc2ncc(C#CCC(C)C)cc2C(=O)N([C@H](C)CO)C[C@@H]1C	/	/	1	/	/	/	/
